The source of these data is the supplement of paper PMC10849652.

Of roughly 8,800 targets only a part is listed; those with a hit were picked by preference. About 0.5% of all pairs of compound and target were hits.

Chain of UniProt Q99541 (Q99541 whole entry, looked up): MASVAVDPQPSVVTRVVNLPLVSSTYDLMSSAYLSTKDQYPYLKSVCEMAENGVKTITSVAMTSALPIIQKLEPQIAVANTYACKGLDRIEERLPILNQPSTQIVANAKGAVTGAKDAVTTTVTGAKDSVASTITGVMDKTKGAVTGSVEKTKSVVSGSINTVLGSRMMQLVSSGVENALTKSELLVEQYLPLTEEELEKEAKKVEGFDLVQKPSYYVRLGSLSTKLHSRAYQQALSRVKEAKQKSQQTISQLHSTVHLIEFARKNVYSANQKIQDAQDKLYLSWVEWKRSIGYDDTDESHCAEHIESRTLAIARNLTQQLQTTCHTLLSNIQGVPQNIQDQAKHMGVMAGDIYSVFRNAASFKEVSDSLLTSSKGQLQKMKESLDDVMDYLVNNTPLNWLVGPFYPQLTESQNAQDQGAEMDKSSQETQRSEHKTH
Chain of UniProt P15735 (P15735 whole entry, looked up): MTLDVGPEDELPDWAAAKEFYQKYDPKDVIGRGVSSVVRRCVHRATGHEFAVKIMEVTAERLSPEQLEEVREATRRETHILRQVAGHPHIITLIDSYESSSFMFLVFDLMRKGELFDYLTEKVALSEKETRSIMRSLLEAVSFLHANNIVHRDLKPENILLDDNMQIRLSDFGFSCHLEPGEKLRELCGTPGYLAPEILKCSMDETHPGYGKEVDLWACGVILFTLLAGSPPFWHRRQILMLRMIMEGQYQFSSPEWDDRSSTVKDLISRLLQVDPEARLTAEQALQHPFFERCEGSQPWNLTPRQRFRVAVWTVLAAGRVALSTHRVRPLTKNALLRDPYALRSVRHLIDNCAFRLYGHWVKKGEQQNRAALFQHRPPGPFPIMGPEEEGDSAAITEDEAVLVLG
Chain of UniProt P09884 (P09884 whole entry, looked up): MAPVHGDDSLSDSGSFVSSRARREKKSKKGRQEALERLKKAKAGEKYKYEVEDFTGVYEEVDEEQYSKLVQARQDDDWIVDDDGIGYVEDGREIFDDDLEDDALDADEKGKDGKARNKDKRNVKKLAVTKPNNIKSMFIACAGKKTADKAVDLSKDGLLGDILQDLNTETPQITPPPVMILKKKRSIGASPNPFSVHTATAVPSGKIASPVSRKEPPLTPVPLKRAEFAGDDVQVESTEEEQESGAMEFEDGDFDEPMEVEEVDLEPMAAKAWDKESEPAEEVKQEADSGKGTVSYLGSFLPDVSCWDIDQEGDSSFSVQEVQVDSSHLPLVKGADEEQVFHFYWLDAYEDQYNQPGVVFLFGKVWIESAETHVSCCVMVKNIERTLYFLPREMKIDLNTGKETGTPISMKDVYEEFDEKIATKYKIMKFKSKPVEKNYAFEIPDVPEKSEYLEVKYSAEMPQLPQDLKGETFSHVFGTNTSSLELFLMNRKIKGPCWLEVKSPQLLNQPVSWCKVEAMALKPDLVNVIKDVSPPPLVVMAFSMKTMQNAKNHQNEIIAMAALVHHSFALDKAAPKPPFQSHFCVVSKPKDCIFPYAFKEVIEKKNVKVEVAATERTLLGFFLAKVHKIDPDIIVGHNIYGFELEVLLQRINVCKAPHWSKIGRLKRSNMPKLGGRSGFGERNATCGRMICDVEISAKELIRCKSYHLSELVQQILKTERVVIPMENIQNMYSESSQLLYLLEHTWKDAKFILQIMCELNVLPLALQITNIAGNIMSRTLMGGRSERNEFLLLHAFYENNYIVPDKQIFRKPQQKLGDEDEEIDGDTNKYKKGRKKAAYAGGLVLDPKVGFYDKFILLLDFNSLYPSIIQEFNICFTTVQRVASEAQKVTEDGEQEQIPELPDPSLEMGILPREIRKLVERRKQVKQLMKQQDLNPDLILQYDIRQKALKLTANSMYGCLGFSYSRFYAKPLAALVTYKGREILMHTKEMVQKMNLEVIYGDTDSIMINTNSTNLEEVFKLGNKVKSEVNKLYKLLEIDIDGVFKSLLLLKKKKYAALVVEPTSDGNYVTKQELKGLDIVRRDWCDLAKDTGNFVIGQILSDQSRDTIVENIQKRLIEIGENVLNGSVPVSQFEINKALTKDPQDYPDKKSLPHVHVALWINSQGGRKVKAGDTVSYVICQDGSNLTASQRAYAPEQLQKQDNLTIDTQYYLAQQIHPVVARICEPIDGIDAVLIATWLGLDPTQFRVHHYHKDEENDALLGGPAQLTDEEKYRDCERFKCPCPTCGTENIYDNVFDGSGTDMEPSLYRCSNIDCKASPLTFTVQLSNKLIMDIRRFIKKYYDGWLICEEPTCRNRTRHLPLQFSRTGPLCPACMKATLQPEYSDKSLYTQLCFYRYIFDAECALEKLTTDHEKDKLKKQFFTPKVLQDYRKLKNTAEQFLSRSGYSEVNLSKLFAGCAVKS
Chain of UniProt Q9NVU0 (Q9NVU0 whole entry, looked up): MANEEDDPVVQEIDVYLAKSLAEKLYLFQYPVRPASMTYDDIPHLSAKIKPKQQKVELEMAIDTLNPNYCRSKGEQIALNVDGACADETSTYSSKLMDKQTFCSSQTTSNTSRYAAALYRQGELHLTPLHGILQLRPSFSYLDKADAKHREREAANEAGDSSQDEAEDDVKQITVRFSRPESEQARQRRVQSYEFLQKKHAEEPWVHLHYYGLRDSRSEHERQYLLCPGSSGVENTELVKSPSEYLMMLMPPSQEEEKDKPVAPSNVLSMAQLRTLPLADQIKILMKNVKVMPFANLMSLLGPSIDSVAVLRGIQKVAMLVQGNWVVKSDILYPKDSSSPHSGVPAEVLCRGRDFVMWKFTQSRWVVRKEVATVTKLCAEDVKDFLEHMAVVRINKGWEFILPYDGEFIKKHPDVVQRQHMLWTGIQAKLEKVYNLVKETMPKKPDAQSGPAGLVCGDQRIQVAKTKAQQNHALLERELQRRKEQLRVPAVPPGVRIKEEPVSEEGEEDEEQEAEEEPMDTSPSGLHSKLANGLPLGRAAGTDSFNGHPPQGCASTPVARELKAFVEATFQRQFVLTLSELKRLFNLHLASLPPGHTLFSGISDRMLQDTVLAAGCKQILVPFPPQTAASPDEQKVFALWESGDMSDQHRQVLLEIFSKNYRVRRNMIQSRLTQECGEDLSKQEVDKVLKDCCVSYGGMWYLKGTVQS
Chain of UniProt Q9H7Z7 (Q9H7Z7 whole entry, looked up): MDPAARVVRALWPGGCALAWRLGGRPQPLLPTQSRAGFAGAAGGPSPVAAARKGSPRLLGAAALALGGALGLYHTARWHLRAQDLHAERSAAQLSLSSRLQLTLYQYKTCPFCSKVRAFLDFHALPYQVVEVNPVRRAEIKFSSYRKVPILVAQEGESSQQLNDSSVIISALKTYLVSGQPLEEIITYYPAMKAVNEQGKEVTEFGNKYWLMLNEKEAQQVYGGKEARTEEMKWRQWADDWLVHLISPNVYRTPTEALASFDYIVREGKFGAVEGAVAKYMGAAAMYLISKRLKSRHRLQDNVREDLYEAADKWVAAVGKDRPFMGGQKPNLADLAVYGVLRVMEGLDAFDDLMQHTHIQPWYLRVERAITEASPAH
Chain of UniProt Q16512 (Q16512 whole entry, looked up): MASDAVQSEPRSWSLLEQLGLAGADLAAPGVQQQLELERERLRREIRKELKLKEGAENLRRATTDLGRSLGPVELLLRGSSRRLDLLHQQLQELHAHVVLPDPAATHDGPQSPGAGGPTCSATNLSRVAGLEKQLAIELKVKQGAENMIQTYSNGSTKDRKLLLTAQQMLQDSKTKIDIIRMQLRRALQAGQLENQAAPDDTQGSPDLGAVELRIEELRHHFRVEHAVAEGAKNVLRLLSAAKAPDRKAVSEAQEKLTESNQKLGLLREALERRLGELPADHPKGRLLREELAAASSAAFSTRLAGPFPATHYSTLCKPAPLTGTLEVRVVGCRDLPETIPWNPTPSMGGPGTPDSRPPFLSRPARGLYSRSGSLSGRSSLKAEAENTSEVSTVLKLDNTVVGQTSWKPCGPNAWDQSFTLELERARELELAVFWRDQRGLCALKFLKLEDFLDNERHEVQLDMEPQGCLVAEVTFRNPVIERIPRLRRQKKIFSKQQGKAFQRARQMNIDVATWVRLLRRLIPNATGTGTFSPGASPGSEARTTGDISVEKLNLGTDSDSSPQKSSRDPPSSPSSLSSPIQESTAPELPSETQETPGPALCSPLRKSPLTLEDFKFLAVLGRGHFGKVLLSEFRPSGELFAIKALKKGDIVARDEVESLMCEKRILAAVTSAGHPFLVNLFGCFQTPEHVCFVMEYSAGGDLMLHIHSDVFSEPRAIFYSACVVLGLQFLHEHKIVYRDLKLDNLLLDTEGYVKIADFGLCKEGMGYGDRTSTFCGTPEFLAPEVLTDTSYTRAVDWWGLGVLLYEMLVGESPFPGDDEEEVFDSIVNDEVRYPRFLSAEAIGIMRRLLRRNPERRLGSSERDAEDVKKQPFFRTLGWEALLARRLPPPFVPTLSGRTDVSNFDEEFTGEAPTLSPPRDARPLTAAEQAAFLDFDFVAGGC
Chain of UniProt P49642 (P49642 whole entry, looked up): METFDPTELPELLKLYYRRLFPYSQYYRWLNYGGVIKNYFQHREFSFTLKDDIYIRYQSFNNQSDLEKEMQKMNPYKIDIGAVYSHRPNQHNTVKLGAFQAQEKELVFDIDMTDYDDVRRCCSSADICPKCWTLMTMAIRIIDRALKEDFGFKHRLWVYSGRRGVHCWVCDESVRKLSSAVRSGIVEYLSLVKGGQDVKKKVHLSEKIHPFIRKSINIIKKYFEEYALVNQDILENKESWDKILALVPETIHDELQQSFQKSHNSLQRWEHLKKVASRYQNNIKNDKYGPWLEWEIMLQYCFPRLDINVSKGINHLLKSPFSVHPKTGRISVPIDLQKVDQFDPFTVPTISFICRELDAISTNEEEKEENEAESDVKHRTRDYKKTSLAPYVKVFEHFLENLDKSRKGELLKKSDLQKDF
Chain of UniProt Q9UBV8 (Q9UBV8 whole entry, looked up): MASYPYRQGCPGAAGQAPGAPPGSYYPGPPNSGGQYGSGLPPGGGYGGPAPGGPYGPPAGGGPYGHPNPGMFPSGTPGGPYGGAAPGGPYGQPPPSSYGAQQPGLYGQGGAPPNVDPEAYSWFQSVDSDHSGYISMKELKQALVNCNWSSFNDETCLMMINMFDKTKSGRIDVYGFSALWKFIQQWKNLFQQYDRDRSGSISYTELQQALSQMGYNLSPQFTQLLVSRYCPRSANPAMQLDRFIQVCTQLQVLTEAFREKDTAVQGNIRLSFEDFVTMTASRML

Compound in this experiment: COc1cc2ncnc(Nc3ccc(F)c(Cl)c3)c2cc1OCCCN1CCOCC1 [gefitinib]
Briefly: log2 fold change, soluble protein after heating vs DMSO (PISA); higher = thermal stabilisation; K562 lysate, 10 uM; active = over 0.2 and 3.5 SD of the protein, either way, in both replicates (recomputed). A digest of the protocol: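 To prepare the extract, K562 pellets were dounce-homogenised in PBS pH 7.4 with 1 mM MgCl2, giving crude material at 1 mg/mL protein. This was treated with 10 μM compound for 30 min, then heated in aliquots for 3 min over 48°C-58°C before pooling and addition of NP-40 to 0.5% at 4°C. Centrifugation at 21,000xg for 90 min left soluble protein in the supernatant, which TMTpro 16plex LC-MS/MS quantified with equalised channel sums. Results are log-two fold changes in thermal stability compared with solvent controls, from duplicates.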
Take PDCD10 (UniProt Q9BUL8): the log2 fold change is -0.025 (inactive).
As for PGPEP1 (UniProt Q9NXJ5), the log2 fold change is -0.06 (inactive).
Under PRIM1 (UniProt P49642) stands -0.008 (inactive); under PPP1R8 (UniProt Q12972), -0.05 (inactive).
PELO (UniProt Q9BRX2): the log2 fold change is 0.006 (inactive).
In the case of PDCD6IP isoform 2 (UniProt Q8WUM4), the log2 fold change is -0.003 (inactive).
To PTGES2 (UniProt Q9H7Z7) belongs 0.245 (inactive); to PYURF (UniProt Q96I23), -0.038 (inactive); to PMPCA (UniProt Q10713), -0.02 (inactive).
For the target POLA1 (UniProt P09884), the log2 fold change was 0.008 (inactive).
With PHKG2 (UniProt P15735), the log2 fold change is 0.03 (inactive).
For PRKACB isoform 2 (UniProt P22694), the log2 fold change is 0.006 (inactive).
Regarding POLB (UniProt P06746), the log2 fold change is 0.038 (inactive).
PTPN1 (UniProt P18031): the log2 fold change is 0.014 (inactive).
For PRPH isoform 2 (UniProt P41219), the log2 fold change was 0.014 (inactive).
Under PKN1 isoform 2 (UniProt Q16512) stands -0.005 (inactive); under PPP4R2 (UniProt Q9NY27), -0.01 (inactive); under PEF1 (UniProt Q9UBV8), -0.02 (inactive).
As to PXMP4 (UniProt Q9Y6I8), the log2 fold change was -0.039 (inactive).
For the target POLR3E (UniProt Q9NVU0), the log2 fold change was 0.009 (inactive).
Consider PRKRA (UniProt O75569), for which the log2 fold change was -0.006 (inactive).
In the case of PTK2 (UniProt Q05397), the log2 fold change was -0.022 (inactive).
As for PLIN2 (UniProt Q99541), the log2 fold change is 0.104 (inactive).
